Experimental data from PubChem BioAssay AID1159580 (chemical genetic matrix, 2015).
Where “and” joins values, the source holds several entries; their conditions need not be identical. Equal values may be shown once. In all, about 5,500 compounds went through this assay and about 2,000 (36%) were called active. About 18% were inconclusive and are not listed. Rule as the data show it: active = normalized growth mostly below about 0.91 (no sharp cut-off); inconclusive = no clear call, values can overlap the other calls; inactive = mostly above about 0.92. This is one part of the list.

Test: chemical genetic growth profiling, strain panel (AID 1159580);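 also: tested at 20 µM; growth read once vehicle control cultures reached saturation at 30 °C; 1 = growth at the plate median or of vehicle wells; lower values mean less growth of the strain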
Details: S. cerevisiae deletion strains, growth OD

CC1(C)C=Cc2cc3ccc(=O)oc3cc2O1
normalized growth (locus YAL013W, strain DEP1, stronger effect = lower value): 0.986 (inactive) | normalized growth (locus YAL021C, strain ccr4, stronger effect = lower value): 0.987 (inactive) | normalized growth (locus YAL026C, strain drs2, stronger effect = lower value): 0.963 (inactive) | normalized growth (locus YAL030W, strain snc1, stronger effect = lower value): 0.934 (inactive) | normalized growth (locus YBL061C, strain skt5, stronger effect = lower value): 0.972 (inactive) | normalized growth (locus YBR009C, strain hhf1, stronger effect = lower value): 0.875 (active) | normalized growth (locus YBR021W, strain FUR4, stronger effect = lower value): 0.95 (inactive) | normalized growth (locus YBR023C, strain chs3, stronger effect = lower value): 0.912 (active) | normalized growth (locus YBR171W, strain sec66, stronger effect = lower value): 0.945 (inactive) | normalized growth (locus YBR229C, strain ROT2, stronger effect = lower value): 0.995 (inactive) | normalized growth (locus YBR231C, strain swc5, stronger effect = lower value): 0.958 (inactive) | normalized growth (locus YBR279W, strain paf1, stronger effect = lower value): 0.973 (inactive) | normalized growth (locus YCL011C, strain gbp2, stronger effect = lower value): 0.865 (active) | normalized growth (locus YCL016C, strain dcc1, stronger effect = lower value): 0.891 (active) | normalized growth (locus YCL029C, strain bik1, stronger effect = lower value): 0.967 (inactive) | normalized growth (locus YCL069W, strain vba3, stronger effect = lower value): 0.915 (active) | normalized growth (locus YCR088W, strain abp1, stronger effect = lower value): 0.927 (inactive) | normalized growth (locus YDL005C, strain med2, stronger effect = lower value): 0.96 (inactive) | normalized growth (locus YDL035C, strain GPR1, stronger effect = lower value): 0.984 (inactive) | normalized growth (locus YDL040C, strain nat1, stronger effect = lower value): 0.962 (inactive) | normalized growth (locus YDL074C, strain BRE1, stronger effect = lower value): 0.919 (inactive) | normalized growth (locus YDL101C, strain DUN1, stronger effect = lower value): 0.987 (inactive) | normalized growth (locus YDL134C, strain PPH21, stronger effect = lower value): 0.947 (inactive) | normalized growth (locus YDL185W, strain tfp1, stronger effect = lower value): 0.975 (inactive) | normalized growth (locus YDL192W, strain arf1, stronger effect = lower value): 0.958 (inactive) | normalized growth (locus YDR001C, strain nth1, stronger effect = lower value): 0.906 (active) | normalized growth (locus YDR069C, strain doa4, stronger effect = lower value): 0.958 (inactive) | normalized growth (locus YDR101C, strain arx1, stronger effect = lower value): 0.93 (inactive) | normalized growth (locus YDR137W, strain rgp1, stronger effect = lower value): 0.849 (inactive) | normalized growth (locus YDR159W, strain sac3, stronger effect = lower value): 0.959 (inactive) | normalized growth (locus YDR162C, strain NBP2, stronger effect = lower value): 0.976 (inactive) | normalized growth (locus YDR195W, strain ref2): 1.07 (inactive) | normalized growth (locus YDR297W, strain sur2, stronger effect = lower value): 0.965 (inactive) | normalized growth (locus YDR318W, strain mcm21, stronger effect = lower value): 0.935 (inactive) | normalized growth (locus YDR334W, strain swr1, stronger effect = lower value): 0.943 (inactive) | normalized growth (locus YDR335W, strain msn5, stronger effect = lower value): 0.919 (inactive) | normalized growth (locus YDR388W, stronger effect = lower value): 0.971 (inactive) | normalized growth (locus YDR392W, strain spt3, stronger effect = lower value): 0.58 (active) | normalized growth (locus YDR502C, strain sam2, stronger effect = lower value): 0.914 (active) | normalized growth (locus YEL003W, strain gim4, stronger effect = lower value): 0.951 (inactive) | normalized growth (locus YEL037C, strain rad23, stronger effect = lower value): 0.95 (inactive) | normalized growth (locus YEL061C, strain CIN8 (second series), stronger effect = lower value): 0.931 (inactive) | normalized growth (locus YEL061C, strain CIN8, stronger effect = lower value): 0.993 (inactive) | normalized growth (locus YER015W, strain faa2, stronger effect = lower value): 0.919 (active) | normalized growth (locus YER016W, strain bim1, stronger effect = lower value): 0.965 (inactive) | normalized growth (locus YER110C, stronger effect = lower value): 0.96 (inactive) | normalized growth (locus YER111C, strain swi4, stronger effect = lower value): 0.958 (inactive) | normalized growth (locus YER155C, strain BEM2 (second series), stronger effect = lower value): 0.565 (active) | normalized growth (locus YER155C, strain BEM2, stronger effect = lower value): 0.973 (inactive) | normalized growth (locus YER167W, strain BCK2, stronger effect = lower value): 0.952 (inactive) | normalized growth (locus YFR010W, strain ubp6, stronger effect = lower value): 0.951 (inactive) | normalized growth (locus YGL078C, strain dbp3, stronger effect = lower value): 0.968 (inactive) | normalized growth (locus YGL086W, strain mad1, stronger effect = lower value): 0.916 (active) | normalized growth (locus YGL167C, strain pmr1, stronger effect = lower value): 0.953 (inactive) | normalized growth (locus YGL173C, strain kem1, stronger effect = lower value): 0.949 (inactive) | normalized growth (locus YGL227W, strain vid30, stronger effect = lower value): 0.934 (inactive) | normalized growth (locus YGL240W, strain doc1, stronger effect = lower value): 0.863 (active) | normalized growth (locus YGL248W, strain PDE1, stronger effect = lower value): 0.941 (inactive) | normalized growth (locus YGL253W, strain hxk2, stronger effect = lower value): 0.971 (inactive) | normalized growth (locus YGR078C, strain PAC10, stronger effect = lower value): 0.944 (inactive) | normalized growth (locus YGR135W, strain pre9, stronger effect = lower value): 0.907 (inactive) | normalized growth (locus YGR252W, strain gcn5, stronger effect = lower value): 0.818 (inactive) | normalized growth (locus YHR013C, strain ard1, stronger effect = lower value): 0.865 (inactive) | normalized growth (locus YHR027C, strain rpn1, stronger effect = lower value): 0.953 (inactive) | normalized growth (locus YHR030C, strain SLT2, stronger effect = lower value): 0.984 (inactive) and 0.846 (active) | normalized growth (locus YHR079C, strain IRE1 (second series), stronger effect = lower value): 0.962 (inactive) | normalized growth (locus YHR079C, strain IRE1, stronger effect = lower value): 0.818 (active) | normalized growth (locus YHR094C, strain hxt1, stronger effect = lower value): 0.964 (inactive) | normalized growth (locus YHR129C, strain ARP1, stronger effect = lower value): 0.978 (inactive) | normalized growth (locus YHR142W, strain chs7, stronger effect = lower value): 0.834 (active) | normalized growth (locus YHR200W, strain rpn10, stronger effect = lower value): 0.954 (inactive) | normalized growth (locus YIL066C, strain RNR3, stronger effect = lower value): 0.993 (inactive) | normalized growth (locus YIL073C, strain SPO22, stronger effect = lower value): 0.908 (inactive) | normalized growth (locus YIL125W, strain kgd1, stronger effect = lower value): 0.935 (inactive) | normalized growth (locus YIR030C, strain dcg1, stronger effect = lower value): 0.962 (inactive) | normalized growth (locus YJL092W, strain hpr5, stronger effect = lower value): 0.921 (inactive) | normalized growth (locus YJL095W, strain BCK1 (second series), stronger effect = lower value): 0.96 (inactive) | normalized growth (locus YJL095W, strain BCK1, stronger effect = lower value): 0.901 (inactive) and 0.867 (active) | normalized growth (locus YJL115W, strain asf1, stronger effect = lower value): 0.921 (inactive) | normalized growth (locus YJL129C, strain trk1, stronger effect = lower value): 0.778 (active) | normalized growth (locus YJL134W, strain LCB3, stronger effect = lower value): 0.991 (inactive) | normalized growth (locus YJL154C, strain vps35, stronger effect = lower value): 0.933 (inactive) | normalized growth (locus YJL164C, strain tpk1, stronger effect = lower value): 0.9 (active) | normalized growth (locus YJL166W, strain qcr8, stronger effect = lower value): 0.896 (active) | normalized growth (locus YJL168C, strain set2, stronger effect = lower value): 0.976 (inactive) | normalized growth (locus YJL187C, strain SWE1 (second series), stronger effect = lower value): 0.959 (inactive) | normalized growth (locus YJL187C, strain SWE1, stronger effect = lower value): 0.968 (inactive) | normalized growth (locus YJR043C, strain POL32, stronger effect = lower value): 0.972 (inactive)
